Rows were chosen to be rich in hits. Some 5.9% of all compounds tested hit in one or more screens of this group.
ATXN viability = Viability Counterscreen for Primary qHTS for Inhibitors of ATXN expression; actives 0.49% (n = 400,000); S2 cells (HEK-293 line with an ATXN2-luciferase reporter) viability, CellTiter-Fluor protease fluorescence, 24 h; AID 651635, 2014; Potency, µM (top dose mostly 56.7 µM), most hits filed as cytotoxic; note: nearly all actives have a fitted effect of over 40% in size
HepG2 viability = qHTS for Inhibitors of TGF-b: Cytotox Counterscreen | HepG2 CAGA-GFP viability, ATP luminescence, 18 h | Potency, µM (highest dose often 46.1 µM), inactives show at the top dose activity change, negative = cytotoxicity, most hits filed as cytotoxic | actives 0.76% (n = 410,000) | AID 588856, 2011
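CellTiter-Glo luminescence gave cytotoxicity after 18 hours at 37 degrees C. The cells were HepG2 CAGA-GFP in 1% FBS DMEM, stimulated with 500 pg/mL TGF-beta after compound addition. %Activity was normalised to no-cell wells (complete cell-killing) and DMSO (no toxicity), and curves were fitted and classified.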
KB-3-1 tox = qHTS assay for MDR1-selective chemotherapeutics: Primary screen using the parental adenocarcinoma cell KB-3-1; KB-3-1 viability, CellTiter-Glo ATP luminescence, 72 h; Potency, µM (top dose mostly 46.1 µM), most hits filed as cytotoxic; actives 1.4% (n = 400,000); AID 1347075, 2019; note: % is set by controls: 0 for no effect and ±100 for the full control effect; nearly all actives have a fitted effect of over 60% in size
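Parental KB-3-1 adenocarcinoma cells in phenol-red-free DMEM with 10% FBS were pin-treated with compounds at several concentrations, incubated 72 h at 37 °C, and viability read by CellTiter-Glo luminescence; concentration-effect curves were fitted after normalization.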
KB-V1 MDR tox = qHTS assay for MDR1-selective chemotherapeutics: Primary screen using the drug-selected MDR subline cells KB-V1 | KB-V1 MDR cells viability, CellTiter-Glo, 72 h | Potency, µM (top dose mostly 46.1 µM), most hits filed as cytotoxic | actives 3.4% (n = 400,000) | AID 1347076, 2019; note: % is set by controls: 0 for no effect and ±100 for the full control effect; nearly all actives have a fitted effect of over 60% in size
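Readout: CellTiter-Glo luminescence, 10 min after addition. Cells: KB-V1 MDR subline, 72 h at 37 degrees C with compound. Analysis: corrected, normalized data fitted to concentration-effect curves.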
TGFb SMAD3 inh = qHTS for Inhibitors of TGF-b. Potency, µM (series often up to 46.1 µM), for the others: top-dose activity, negative = inhibition, actives largely listed as inhibitors. actives 1.2% (n = 410,000). AID 588855, 2011. HepG2 CAGA-GFP TGF-b/SMAD3 reporter, GFP fluorescence, 18 h; TGF-beta stimulated, 500 pg/mL final; note: % is set by controls: 0 for no effect and ±100 for the full control effect; nearly all actives have a fitted effect of over 65% in size
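HEPG2 CAGA-GFP cells (1000/well, DMEM with 1% FBS) were pre-incubated 2 h at 37 degrees C, given compound by pin tool, then stimulated with TGF-beta at 500 pg/mL final for 18 h before per-cell GFP fluorescence imaging.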
ATXN2 expr inh = Primary qHTS for Inhibitors of ATXN expression; Potency, µM (doses to about 57 µM), for the others: at the highest dose activity change, negative = inhibition, actives largely listed as inhibitors; actives 0.72% (n = 360,000); AID 1745845, 2022; HEK-293 ATXN2-luciferase reporter, luminescence, 24 h; note: % is set by controls: 0 for no effect and ±100 for the full control effect; nearly all actives have a fitted effect of over 55% in size
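qHTS (up to 57 uM final) was run with 24 h compound exposure of reporter cells at 37 °C. Each well was multiplexed: SteadyGlo luminescence measured ATXN2-luciferase expression after a fluorogenic Gly-Phe-AFC viability readout (25 uM final).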
* = called active by the depositor; i = inactive; ? = inconclusive; · = not tested or not shown; ! = not confirmed by another sample. Calls come from the whole dose curve; as a rule, active = well fitted curve in the direction sought with a large enough effect; inconclusive = small, poorly fitted or top-dose-only effect, or another doubt; inactive = no such curve, though single readings can be large; an effect the other way counts as inactive or inconclusive. Potency is the fitted concentration of half-maximal effect.

SMILES	ATXN viability	HepG2 viability	KB-3-1 tox	KB-V1 MDR tox	TGFb SMAD3 inh	ATXN2 expr inh
O=C1CCCC2=C1C(c1ccco1)Nc1ccc3ccccc3c12 (stereo not given)	i	-5%	i	21µM*	-17%	19%
Cc1cccc(N2CCN(C(=S)Nc3ccc4nc(N5CCN(C)CC5)cc(C)c4c3)CC2C)c1 (stereo not given)	·	10µM*	?	i	?	·
Cc1ccc(CNc2nc(C)c(-c3ccn(CCN4CCOCC4)n3)s2)o1	i	·	·	·	·	·
Cc1ccc(C)c(-c2ccc(=O)n(Cc3ccc(F)cc3Cl)n2)c1	?	-21%	?	i	13µM*	-20%
COCCCNC(=O)c1cc2c(=O)oc3ccc(C)cc3c2s1	·	5%	·	·	-2%	·
CNc1cc(-n2nc(C)cc2-c2ccccc2)ncn1	i	-14%	i	i	-8%	0%
CS(=O)(=O)N1CCN(c2ccccc2NC(=O)c2cccc3ccccc23)CC1	?	-6%	i	i	-16%	-3%
O=C(N[C@@H](Cc1ccccc1)C(=O)CCl)OCc1ccccc1	16µM*	-76%	?	23µM*	?	28µM*
COc1ccc2c(c1)C(CC(=O)NN)CCC2 (stereo not given)	?	2%	23µM*	?	0%	0%
COc1ccc(-c2cc(NC=O)c3ncc(-c4ccc(OC)c(OC)c4)n3c2)cc1	?	5%	1.6µM*	3.7µM*	?	-26%
CCN(CC(=O)NC(C)C)C(=O)C(CCSC)NC(=O)c1cccc(C)c1 (stereo not given)	i	0%	i	23µM*	?	-2%
COc1cc2c(cc1OC)C(C1C(=O)CCCC1=O)N(C(=O)CCl)CC2 (stereo not given)	i	8%	i	i	-19%	·
O=C(O)CCSc1nnc(-c2ccncc2)n1-c1ccccc1	i	9%	i	i	11%	-6%
COc1c(C)cc(Br)cc1C(=O)Nc1cccc(-c2nc3ncccc3o2)c1	32µM*	-13%	?	?	-8%	22µM*
COC(=O)c1ccccc1NC(=O)c1oc2ccc3c(c2c1C)C(=O)CC(C)(C)O3	i	-5%	i	i	3%	15%
COc1ccc(CNC(=O)C2=C(C)C(=O)OC23CCCCC3)cc1OC	i	-9%	i	i	?	0%
COc1ccccc1-c1cc(=O)c2c(O)ccc([N+](=O)[O-])c2o1	i	-21%	21µM*	4.6µM*	0%	6%
Cc1cccc(CN2CCC(C(=O)Nc3cccc(-c4cccc(F)c4)c3)CC2)n1	i	-38%	i	i	?	?
Cc1ccc(OC(C)C(=O)NCC2(N3CCOCC3)CCCCC2)cc1C (stereo not given)	·	-21%	·	·	0%	·
Cc1ccc(S(=O)(=O)NNC(=O)NC23CC4CC(CC(C4)C2)C3)cc1	i	-2%	i	21µM*	-1%	18%
CC(C)n1c(SCC(=O)Nc2ccc(F)cc2)nc2c(oc3ccccc32)c1=O	i	2%	i	i	-9%	13%
N#C/C(=C/c1ccc(O)c([N+](=O)[O-])c1)C(=O)Nc1ccccc1	?	-24%	18µM*	?	-6%	?
COC1=C(OC)C(=O)C(Sc2ccc3ccccc3c2)=CC1=O	·	-61%	?	2.6µM*	?	?
COc1cccc(-c2cnc3c(NC=O)cc(-c4cccc(C(=O)N(C)C)c4)cn23)c1	i	-39%	i	23µM*	3.5µM*	0%
CCN(C(=O)Cn1c(C(=O)OC)cc2oc3ccccc3c21)c1cccc(C)c1	i	-32%	i	i	?	?
SMILES	ATXN viability	HepG2 viability	KB-3-1 tox	KB-V1 MDR tox	TGFb SMAD3 inh	ATXN2 expr inh
Cc1ccc(S(=O)(=O)Nc2ccc(NC(=O)Nc3ccc(F)cc3F)cc2)cc1	i	-5%	?	23µM*	?	5%
COc1ccc(CNC(=O)c2ccc(NC(=O)N3CCCCc4ccccc43)cc2)c(OC)c1	i	-22%	i	i	?	-16%
O=C(CSc1nnc(-c2ccccn2)n1Cc1ccco1)c1ccc(Cl)cc1	i	-23%	i	9.2µM*	-13%	-10%
[O-][N+]1=c2ccc(Nc3ccccc3)cc2=NC12CCCCC2	14µM*	-106%	?	?	6.3µM*	?
COCn1cnc(-c2ccccc2)c1-c1ccccc1	i	-43%	i	i	-4%	-5%
COc1cc(C(=O)NCc2ccccc2)ccc1OC(F)F	i	4%	i	i	0%	1%
Cc1c(C(=O)NCc2ccc3c(c2)OCCO3)sc(=O)n1Cc1ccc2c(c1)OCO2	i	-10%	i	?	8%	-5%
O=C1C(c2ccccc2)=[N+]([O-])c2ccccc21	?	11µM*	?	?	?	?
Clc1ccccc1-c1nc2nc3ccccc3nc2n1-c1ccc2c(c1)OCO2	?	7%	i	9.2µM*	-18%	-8%
Nc1cc2c(cc1Cl)-c1ccc(Cl)cc1C2	i	-13%	i	i	-19%	101%
O=C(O)/C=C/C(=O)c1c(-c2ccccc2)[nH]c2ccccc12	i	-2%	i	i	13µM*	7%
O=C(NC1CC1)C1CCN(Cc2cnn(-c3ccccc3)c2-n2cccc2)CC1	·	22µM*	i	i	-22%	·
CC(c1ccccc1)n1c(SCC(=O)N2CC(=O)Nc3ccccc32)nc2ccccc2c1=O (stereo not given)	?	1%	?	?	?	?
O=C(O)CSc1cc(NS(=O)(=O)c2ccc(Cl)cc2)c2ccccc2c1O	i	6.3µM*	?	?	?	?
CCC1=NN(C(=O)Cc2ccc([N+](=O)[O-])cc2)C(O)(C(F)(F)F)C1 (stereo not given)	i	-2%	i	i	8%	0%
NC(=O)CC[C@@H]1NC(=O)[C@H](Cc2ccccc2)NC(=O)[C@H](Cc2ccc(O)cc2)NC(=O)CCSSC[C@@H](C(=O)N2CCC[C@H]2C(=O)N[C@@H](CCCN=C(N)N)C(=O)NCC(N)=O)NC(=O)[C@H](CC(N)=O)NC1=O	i	·	·	·	·	6%
CC1(C)CC(=O)C2=C(C1)NC1=C(C(=O)c3ccccc31)C2c1cccnc1 (stereo not given)	?	4%	i	i	3%	·
O=C(N/N=C/c1ccc[nH]1)c1cc(-c2cccs2)nc2ccccc12	i	-36%	?	?	-10%	-8%
Cc1ccccc1CN1C(=O)C(O)(CC(=O)c2ccccc2)c2cc(Cl)ccc21 (stereo not given)	·	20µM*	·	·	?	·
COc1ccc(CCC(=O)NCc2ccc3c(c2)CCN3C(=O)c2ccccc2)cc1	·	3%	i	?	28%	·
Cn1c(COc2ccccc2)nnc1SCCSc1nnc(COc2ccccc2)n1C	i	2%	i	?	0%	-10%

Source: PubChem BioAssay (National Center for Advancing Translational Sciences (NCATS))
